This is a sample that favours compounds with a hit; in the whole collection about 4.6% have one here.
tim10-1 inh: growth inhibitors of tim10-1 mutant yeast, primary screen, luminescence, uHTS; S. cerevisiae tim10-1 ts strain growth, BacTiter-Glo, 24 h; inhibition, % at 20 µM; 2.2% of 330,000 active;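 active means inhibition of at least 40%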;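 further: mutant grown at 25 °C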
TIM10 inh: growth inhibitors of isogenic TIM10 control yeast, primary screen, counter-screen for tim10-1 yeast inhibitor project, luminescence, uHTS; AID 463195, 2010; 1.4% of 330,000 active; inhibition, % at 10 µM; S. cerevisiae TIM10 strain growth, BacTiter-Glo luminescence, 24 h;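 active means inhibition of 40% or more at the single tested concentration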;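 further: wild-type TIM10 isogenic control strain grown at permissive 25 °C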
tim23-1 inh: growth inhibitors of tim23-1 mutant yeast, primary screen, luminescence, uHTS. S. cerevisiae tim23-1 growth, BacTiter-Glo luminescence, 24 h. inhibition, % at 20 µM. 1.3% of 330,000 active. AID 463212, 2010;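 active means growth inhibition of the mutant yeast at or above 50%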;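 further: temperature-sensitive mutant grown at 25 °C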
NALP3 yeast inh: NALP3 inflammasome inhibitors in reconstituted yeast, primary screen, luminescence, uHTS | Yeast reconstituted NLRP3/ASC/caspase-1, beta-gal luminescence, 24 h | inhibition, % at 10 µM | 0.39% of 330,000 active | AID 2825, 2010;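 active means inhibition of 50% or more; inactive means inhibition below 50%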
SKKanGAS inh: S. pyogenes SKKanGAS growth inhibitors in kanamycin, primary screen, streptokinase expression inhibitor project, SKKanGAS strain, BacTiter-Glo luminescence; 6 h; inhibition, % at 7.5 µM; 1.3% of 300,000 active; AID 1662, 2009;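 active means mean replicate score, as percent of positive control median, at least 50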;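 further: strain carries kanamycin resistance gene driven by streptokinase promoter and grows in 40 µg/ml kanamycin; loss of luminescence reflects streptokinase promoter inhibition or plain growth inhibition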
tim10-1 conf: growth inhibitors of tim10-1 mutant yeast, confirmation, single concentration, luminescence, S. cerevisiae; shares compounds with tim10-1 inh; S. cerevisiae tim10-1 ts strain growth, BacTiter-Glo, 24 h; inhibition, % at 20 µM; 56% of 7,400 active; AID 463213, 2010;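 active means inhibition of yeast growth at or above a set limit in either of two repeat tests at 20 µM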;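 further: tim10-1 mutant grown at permissive 25 °C to find synthetic lethal compounds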
Large screens that a line does not name were inactive (follow-up assays come after a bar, where shown).

CCOc1ccc(-n2cc(-c3ccccc3)c3c(=O)[nH]cnc32)cc1	tim10-1 inh 55 | tim10-1 conf 40
COc1c(C)cc(Br)cc1C(=O)Nc1cccc(NC(=O)c2ccco2)c1	tim10-1 inh 42 | tim10-1 conf 36
CC(C)(C)c1ccc(CSc2ccc(S(=O)(=O)N3CCOCC3)cn2)cc1	none (no result: SKKanGAS inh)
S=C(Nc1ccc2nsnc2c1)N1CCCC1	tim10-1 inh 40.6 | tim10-1 conf inactive
COCCNc1c([N+](=O)[O-])c(=O)n(-c2ccccc2)c2ccccc12	none
CC(C)(C)Nc1nc(Cl)nc(NC(C)(C)C)n1	tim10-1 inh 44 | tim10-1 conf inactive
O=C(Nc1ncc2c(n1)-c1ccccc1CC2)c1ccc(Cl)cc1	tim10-1 inh 47 | tim10-1 conf 37
Cc1ccc(C)c(N2CCN(C(=O)CCS(=O)(=O)c3ccc4c(c3)oc(=O)n4C)CC2)c1	none
Cc1cccc(NC(=S)NC(=O)c2cccs2)n1	tim10-1 inh 44.9 | tim10-1 conf inactive
CC12CC3(C)CC(C)(C1)CC(C(=O)NCc1cccnc1)(C2)C3	none
Cc1c(C(=O)N2CCN(c3ccc(C(F)(F)F)cn3)CC2)oc2ccccc12	tim10-1 inh 41 | tim10-1 conf 37
Cc1nonc1C(=O)N/N=C/c1ccc([N+](=O)[O-])o1	none
Cc1cccc(NC(=S)N/C(=N/S(=O)(=O)c2ccccc2)c2ccccc2)c1	tim10-1 inh 42 | tim10-1 conf inactive
O=C(Nc1cccc(N2C(=O)C=CC2=O)c1)c1cccs1	tim10-1 inh 62.8 | tim10-1 conf 56.6
O=C(CNC(=O)c1ccccc1F)OC(C(=O)Nc1cc(C(F)(F)F)ccc1Cl)c1ccccc1 (configuration not stated)	tim10-1 inh 43 | tim10-1 conf inactive
COc1ccc(C(=O)OCC(=O)c2c(N)n(C)c(=O)n(C)c2=O)c(OC)c1OC	none (no result: SKKanGAS inh)
O=C(Nc1ccccc1C(=O)N1CCCCC1)c1ccccc1C(F)(F)F	none
COc1ccc(NC(=S)NC(NC(=O)c2ccccc2Cl)C(Cl)(Cl)Cl)c([N+](=O)[O-])c1 (configuration not stated)	none
COc1c(OC(C)=O)ccc(/C=C/c2ccc3ccccc3n2)c1[N+](=O)[O-]	tim10-1 inh 48 | tim10-1 conf 32
CN(Cc1ccccc1)S(=O)(=O)c1ccc2c(c1)OCCO2	tim10-1 inh 42 | tim10-1 conf inactive
COc1ccc(CN(C)S(=O)(=O)c2ccc3c(c2)OCCO3)cc1	tim10-1 inh 47, SKKanGAS inh 51 | tim10-1 conf inactive
Cc1ccc(S(=O)(=O)Nc2cccc(-c3ccc(N4CCCCCC4)nn3)c2)cc1	none
O=C(NCCC1=CCCCC1)C1CCCN(c2nc3ccccc3o2)C1 (configuration not stated)	tim10-1 inh 49 | tim10-1 conf 35
O=[N+]([O-])c1ccccc1/C=C/c1ccc2ccccc2n1	none
O=C(O)C(C(O)c1ccc([N+](=O)[O-])cc1)[n+]1ccccc1 (configuration not stated)	none
CCCN1C(=O)/C(=C/c2nc3ccccc3c(=O)[nH]2)c2cc(C)ccc21	none
COc1ccc([C@H]2C(C(=O)O)=C[C@@H](C(C)(C)C)N2S(=O)(=O)c2ccc(C)cc2)cc1OC	none (no result: SKKanGAS inh)
Cc1ccc(S(=O)(=O)N(Cc2ccccc2)c2ccccc2C(=O)NCc2ccco2)cc1	tim10-1 inh 41 | tim10-1 conf inactive
O=C1/C(=C\c2ccc(-c3ccccc3Cl)o2)SC(=S)N1CC1CCCO1 (configuration not stated)	none
Cc1c(-c2ccc(Cl)cc2)oc(=O)c2c(N)n(-c3ccccc3)nc12	none
COc1ccccc1N(C(=O)c1ccco1)C(C(=O)NC1CCCCC1)c1cc(OC)c(OC)c(OC)c1 (configuration not stated)	none
COc1ccc(-c2cc(=O)oc3c(C)c(OC(C)C(=O)Nc4ccc(CN5CCOCC5)cc4)ccc23)cc1 (configuration not stated)	tim10-1 inh 43 | tim10-1 conf inactive
